Test results taken from PubChem BioAssay AID1626 (SRMLSC, 2009).
About 2,000 (0.91%) of roughly 220,000 compounds were called active. Roughly 2% stayed inconclusive and do not appear here. The list is a sample of the results. Potency and affinity values are given separately. A number with no mark means an inactive call. No stated cut-off is given here; in the data, inconclusive means inhibition above about 80% without an active follow-up result; inactive means below that; test concentration not stated here.

experiment: M. tuberculosis H37Rv growth inhibitors, H37Rv strain (AID 1626); conditions: hits give high values, concentration not given here;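 further: bacteria incubated seven days before Alamar blue readout; 0% = bacteria only wells and 100% = bacteria with antibiotic wells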

Row | SMILES | inhibition [%]
1 | C=CCn1nnnc1-c1cc(Cl)cc(Cl)c1 | 2.4
2 | CCCn1nc(C(=O)OCC(=O)c2c(N)n(C)c(=O)n(C)c2=O)c2ccccc2c1=O | 5.18
3 | N#Cc1c(/N=C/c2cccnc2)sc2c1CCCC2 | 2.15
4 | O=C(CN1C(=O)c2ccccc2C1=O)Nc1cccc2cccnc12 | 7.46
5 | CC1=CC(C)(C)N(C(=O)CSc2nncn2C)c2ccccc21 | 4.36
6 | C=CCN(CC=C)S(=O)(=O)c1ccc(NC(=S)NC(=O)/C=C/c2cccc3ccccc23)cc1 | 2.67
7 | CC(C)(C)OC(=O)NNC(=S)NCc1ccc(Cl)cc1 | -13
8 | CCc1ccc2[nH]c(=O)c(CN(Cc3ccccc3OC)C(=O)Nc3ccccc3OC)cc2c1 | 7.78
9 | CC1CCN(C(=O)CSc2nnc(-c3cccnc3)n2C2CCCCC2)CC1 | -2.09
10 | COc1cc(-c2cc(C(=O)Nc3ccc(S(=O)(=O)Nc4ncccn4)cc3)c3ccccc3n2)cc(OC)c1OC | 40.2
11 | Cc1cc(C)cc(OCc2nnc(SCC(=O)N3CCN(c4ccccc4)CC3)o2)c1 | -4.78
12 | Cc1cccc(C(=O)c2c(N)sc3c2CCC(C)C3)c1 (centres undefined) | 5.18
13 | CCOc1ccc(S(=O)(=O)NCCN2CCOCC2)c2ccccc12 | -4.29
14 | CCOC(=O)C1(CC2CCCCO2)CCN(C(=O)Nc2ccccc2SC)CC1 (centres undefined) | 6.6
15 | CCC(=O)N1CCN(c2c(Cl)cccc2[N+](=O)[O-])CC1 | 4.63
16 | CCCCN(CC)CCCNC(=S)Nc1ccc2nc3n(c(=O)c2c1)CCCCC3 | -5.11
17 | O=C(COC(=O)c1n[nH]c2ccccc12)Nc1ccccc1 | -10.9
18 | O=C(NCCN1CCOCC1)c1ccccc1[N+](=O)[O-] | 1.9
19 | O=C(NCCCN1CCOCC1)c1ccc(Cl)cc1[N+](=O)[O-] | -0.73
20 | O=C(NCCN1CCOCC1)c1ccc(Cl)cc1[N+](=O)[O-] | -10.2

Row | SMILES | inhibition [%]
21 | O=C(NCCCN1CCOCC1)c1cc(Cl)ccc1[N+](=O)[O-] | -3.28
22 | COc1ccc(CNC(=O)COC(=O)c2n[nH]c3ccccc23)cc1 | 10.8
23 | Cc1ccc(SC[C@H](CC(C)C)N2CCN(CCc3ccccc3)CCC2=O)cc1 | 16.3
24 | CCOc1ccccc1-c1n[nH]c(=S)o1 | 6.98
25 | COCCOC(=O)C1=C(C)NC(=O)NC1c1c(Cl)nc2c(C)cccn2c1=O (centres undefined) | -7.69
26 | Cc1noc(C)c1S(=O)(=O)N1CCCC(C(=O)c2cccc(OC(C)C)c2)C1 (centres undefined) | 0
27 | Cc1nc2cc(C(=O)OCC(=O)NC(C)C(C)C)ccc2n1-c1ccccc1 (centres undefined) | -6.92
28 | Cc1nc2cc(C(=O)OCC(=O)NC3CCS(=O)(=O)C3)ccc2n1-c1ccccc1 (centres undefined) | -9.28
29 | CCCOc1ccc(/C(O)=C2/C(=O)C(=O)N(CCCOC)C2c2ccncc2)cc1 (centres undefined) | -0.21
30 | COCCCNS(=O)(=O)c1ccc2c(c1)OCCO2 | -7.88
31 | CC(C)c1nc2sc3ccccc3c(=O)c2c(=O)n1Cc1ccccc1 | -7.18
32 | COc1ccc(-c2ccc3oc(-c4ccc(OC)cc4)c(C#CC4(O)CCCCC4)c3c2)cc1 | 18.4
33 | COc1ccc(C#Cc2c(-c3ccsc3)oc3ccc(-c4cc(OC)c(OC)c(OC)c4)cc23)cc1 | 0.45
34 | COc1ccc(-c2oc3ccc(N4CCOCC4)cc3c2C#CC2(O)CCCCC2)cc1 | 89.2
35 | Nc1ccc(C#Cc2c(-c3ccsc3)oc3ccc(N4CCOCC4)cc23)cc1 | 61.1
36 | CCOc1ccc(C(c2c(NC(=O)c3ccccc3)sc(C)c2C)N2CCN(C)CC2)cc1 (centres undefined) | 17.1
37 | c1ccc(C(c2ccccc2)N2CCN(C(c3ccccn3)c3nnnn3C3CCCC3)CC2)cc1 (centres undefined) | 6.45
38 | COc1cc(OC)c2c(=O)cc(-c3cccnc3)oc2c1 | -11.6
39 | CSc1sc(-c2n[nH]c(=S)n2C)c2c1C=CCC2 | 5.83
40 | COC(=O)c1c(NC(=O)c2ccccc2)sc(C(N)=O)c1C | -3.85

Row | SMILES | inhibition [%]
41 | COC(=O)c1c(NC(=O)c2ccccc2)sc(Cc2ccccc2)c1C | -9.2
42 | CC(O)CCC(=O)NNC1CC(=O)N(c2ccccc2)C1=O (centres undefined) | -8.86
43 | C=CCN(c1ccccc1)S(=O)(=O)c1cccc(C(=O)O)c1 | -12.8
44 | Cc1ccc(-n2nnnc2Sc2nc([N+](=O)[O-])nn2C)cc1 | 0.83
45 | Cc1ccc(C)c(-n2nnnc2Sc2nc([N+](=O)[O-])nn2C)c1 | -10.2
46 | Cc1ccc(C2(c3noc(CN4CCC(c5ccncc5)CC4)n3)CCCC2)cc1 | 13.7
47 | O=C(O)c1ccc(N/N=C/C2=C(N3CCOCC3)C(=C\c3ccccc3)/CC2)cc1 | -3.9
48 | O=CC1=C(N2CCOCC2)/C(=C\c2ccccc2)CC1 | 0.77
49 | CC(=O)Nc1ccc(NC(=O)/C=C/c2cccc(C(F)(F)F)c2)cc1 | 0.39
50 | CCc1ccc2c(c1)C(c1ccncc1)=NNC(c1ccccc1)=N2 | 8.68
51 | CCCC(=O)Nc1nnc(SCC(=O)Nc2ccc3c(c2)OCO3)s1 | 5.81
52 | CN1CCN(C(=O)c2ccc(CSc3nc4ccncc4n3Cc3ccc(F)cc3)cc2)CC1 | -0.01
53 | COc1ccc2nc(C)cc(C(=O)O)c2c1 | 0.85
54 | COc1ccccc1NC(=O)C(C)N1CCN(C/C=C/c2ccccc2)CC1 (centres undefined) | 11.9
55 | COc1ccc(C)cc1NC(=O)CN1CCN(C/C=C/c2ccccc2)CC1 | -3.7
56 | O=C(CN1CCN(C/C=C/c2ccccc2)CC1)Nc1ccccc1C(=O)NC1CC1 | -0.65
57 | O=C(COc1ccccc1)N1CCN(C/C=C/c2ccccc2)CC1 | -6.49
58 | O=C(COc1ccc(Cl)cc1)N1CCN(C/C=C/c2ccccc2)CC1 | 0.36
59 | O=C(CN1CCN(C/C=C/c2ccccc2)CC1)Nc1ccc(F)cc1F | -0.62
